# According to PubChem BioAssay:
# Active and inactive are the calls of the source.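 How the source made its calls, unless noted: active means percent response above 42, roughly 3 SD of non-fluorescent test compounds; inactive means the rest.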
# Key:
# [1] = inhibitors of CD8+ T cell-vesicle binding, pilot screen, LFA-1/ICAM-1 modulator project, MLPCN validation set, flow cytometry (AID 2523;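 active means response below a set limit, under 55% cells CD8-positive and vesicle-bound, and CD8 cells' 90th-percentile brightness under 279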;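 on vesicle binding response: mean PE anti-B7-1 fluorescence of CD8+ cells relative to row control; 100% = QL9-loaded vesicles with DMSO vehicle in the same plate row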); conditions: 2C mouse CD8+ T cells, at 7 µM, stronger effect = lower value; double positive events: measured here: CD8+/vesicle+ event percentage
# [2] = biological target: Integrin beta-1 (Homo sapiens) + Integrin alpha-4 (Homo sapiens) (UniProt P13612+P05556); experiment: inhibition of HUTS-21 binding to VLA-4, pilot screen, VLA-4 allosteric modulator project, U937 cells, HUTS-21 mAb, flow cytometry, validation set (AID 2674;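 active means inhibition above 50%, about 3 SD of the validation set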;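 further: antibody binding induced by the VLA-4 ligand LDV present at three times its Kd; 0% = LDV ligand with antibody and no compound and 100% = antibody without LDV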); conditions: HUTS-21 LIBS mAb binding, at 6.7 µM, stronger effect = higher value, binding induced by LDV ligand
# [3] = superoxide lowering in aged yeast cells, pilot screen, validation compound set (AID 2706;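 active means superoxide response below 65% of plate, a cut near 3 SD across the whole screen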;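 further: yeast exposed to compound for one week at 30 degrees C before staining; 100% = mean of all compound wells on the same plate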); conditions: S. cerevisiae aging, superoxide DHE fluorescence; at 10 µM, stronger effect = lower value
# [4] = biological target: Beta-adrenergic receptor kinase 1 (Homo sapiens) (UniProt P25098); experiment: GRK2 binders displacing RNA aptamer, biochemical, validation, human GRK2, bead flow cytometry (AID 488806;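 active means aptamer binding inhibition above 30%, about 3 SD of noise from non-fluorescent compounds; inactive means inhibition at or below 30%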); conditions: bead-bound GRK2, FAM-aptamer displacement, at 10 µM, stronger effect = higher value
# [5] = biological target: Beta-2 adrenergic receptor (Homo sapiens) (UniProt P07550); experiment: beta2AR agonists driving receptor internalization, pilot screen, cell-based, FAP fluorogen, flow cytometry, validation set (AID 504459); conditions: Am2.2-beta2AR cells, FAP surface receptor flow cytometry; at 10 µM; stronger effect = higher value;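 further: agonist-driven loss of surface beta2AR via internalization measured by FAP dye flow cytometry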
# [6] = biological target: AP-2 complex subunit beta (Homo sapiens) (UniProt P63010); experiment: inhibitors of arrestin peptide binding to AP2, pilot screen, biochemical, validation set, GST-AP2 beads, flow cytometry (AID 504541;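 active means inhibition above 54%, about 3 SD of non-fluorescent compounds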;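 further: AP2 carries R879A mutation and is captured from E. coli lysate; bead-bound FITC arrestin peptide fluorescence measuring arrestin peptide binding to AP2; 0% = DMSO wells and 100% = excess unlabeled arrestin peptide control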); conditions: FITC arrestin peptide, at 10 µM, stronger effect = higher value, AP2 beta2 appendage fragment, R879A mutant
# [7] = yeast V-ATPase proton transport modulators, S. cerevisiae, pHLuorin, HTS validation (AID 504600; in the data active means response above about 15%;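 further: plate controls were DMSO for no effect and reference compound for full effect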); conditions: S. cerevisiae pHLuorin cytosolic pH, at 10 µM, stronger effect = higher value
# [8] = test system: anti-desmoglein-3 scFv antibody binding to human DSG3; experiment: inhibitors of anti-DSG3 scFv binding to DSG3, pilot screen, biochemical, validation compound set, bead-based, flow cytometry (AID 588368;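 active means binding below the plate cutoff, the plate median minus 3 SD, with a reading above zero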;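 further: signal is the median channel fluorescence of bead-bound GFP antibody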); conditions: Protein G beads, DSG3-Fc, scFv-GFP binding, at 10 µM, stronger effect = lower value
# [9] = inhibitors of fungal efflux pumps CDR1, CDR2, MDR1, pilot screen, validation compound set, multiplex, phenotypic (AID 588506;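 active means efflux inhibition above 0.42, the validation set average plus 4 SD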;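 further: Nile Red retained in cells so higher fluorescence means more efflux inhibition; 0 = negative control wells and 1 = enniatin B 25 µM full block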); conditions: S. cerevisiae pump-expressing triplex, Nile Red efflux flow cytometry; at 10 µM; stronger effect = higher value; the pumps come from Candida albicans
# [10] = biological target: ATP-binding cassette sub-family B member 6 (Homo sapiens) (UniProt Q9NP58); experiment: ABCB6 transporter inhibitors, pilot screen, K562-ABCB6 cells, flow cytometry, validation set (AID 588550;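 active means inhibition above the screen-wide mean plus 3 SD, about 51%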;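 further: 0% = DMSO wells and 100% = benzethonium chloride 70 µM positive control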); conditions: K562-ABCB6 porphyrin accumulation, 1 h, at 10 µM, stronger effect = higher value
# [11] = promoters of myeloid differentiation in arrested cells, primary screen, cell-based, GFP/MAC1 double positive, flow cytometry, validation set (AID 588685;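 active means differentiation response of at least 50%, scaled between solvent and reference control, from cells with both markers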;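 further: compound exposure lasts four days before antibody staining and flow analysis; 0% = DMSO wells and 100% = 5 µM fulvestrant positive control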); conditions: ER-HoxA9 marrow cells, stronger effect = higher value, normalized: vehicle 0, fulvestrant 100
# Sequence of Beta-2 adrenergic receptor (Homo sapiens) (P07550 whole entry, looked up): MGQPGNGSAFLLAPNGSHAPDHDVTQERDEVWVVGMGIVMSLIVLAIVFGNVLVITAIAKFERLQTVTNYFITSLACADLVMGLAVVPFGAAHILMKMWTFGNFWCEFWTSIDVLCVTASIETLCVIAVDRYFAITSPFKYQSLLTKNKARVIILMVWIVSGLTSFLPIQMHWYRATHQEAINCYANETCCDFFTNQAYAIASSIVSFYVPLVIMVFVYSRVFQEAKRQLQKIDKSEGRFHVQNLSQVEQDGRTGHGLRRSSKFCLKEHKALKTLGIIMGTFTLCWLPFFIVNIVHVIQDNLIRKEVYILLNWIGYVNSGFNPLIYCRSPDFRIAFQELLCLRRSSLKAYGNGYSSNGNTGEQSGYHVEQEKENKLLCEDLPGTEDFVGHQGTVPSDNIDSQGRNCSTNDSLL
# Sequence of AP-2 complex subunit beta (Homo sapiens) (P63010 whole entry, looked up, the tested form may be a part, one chain of several): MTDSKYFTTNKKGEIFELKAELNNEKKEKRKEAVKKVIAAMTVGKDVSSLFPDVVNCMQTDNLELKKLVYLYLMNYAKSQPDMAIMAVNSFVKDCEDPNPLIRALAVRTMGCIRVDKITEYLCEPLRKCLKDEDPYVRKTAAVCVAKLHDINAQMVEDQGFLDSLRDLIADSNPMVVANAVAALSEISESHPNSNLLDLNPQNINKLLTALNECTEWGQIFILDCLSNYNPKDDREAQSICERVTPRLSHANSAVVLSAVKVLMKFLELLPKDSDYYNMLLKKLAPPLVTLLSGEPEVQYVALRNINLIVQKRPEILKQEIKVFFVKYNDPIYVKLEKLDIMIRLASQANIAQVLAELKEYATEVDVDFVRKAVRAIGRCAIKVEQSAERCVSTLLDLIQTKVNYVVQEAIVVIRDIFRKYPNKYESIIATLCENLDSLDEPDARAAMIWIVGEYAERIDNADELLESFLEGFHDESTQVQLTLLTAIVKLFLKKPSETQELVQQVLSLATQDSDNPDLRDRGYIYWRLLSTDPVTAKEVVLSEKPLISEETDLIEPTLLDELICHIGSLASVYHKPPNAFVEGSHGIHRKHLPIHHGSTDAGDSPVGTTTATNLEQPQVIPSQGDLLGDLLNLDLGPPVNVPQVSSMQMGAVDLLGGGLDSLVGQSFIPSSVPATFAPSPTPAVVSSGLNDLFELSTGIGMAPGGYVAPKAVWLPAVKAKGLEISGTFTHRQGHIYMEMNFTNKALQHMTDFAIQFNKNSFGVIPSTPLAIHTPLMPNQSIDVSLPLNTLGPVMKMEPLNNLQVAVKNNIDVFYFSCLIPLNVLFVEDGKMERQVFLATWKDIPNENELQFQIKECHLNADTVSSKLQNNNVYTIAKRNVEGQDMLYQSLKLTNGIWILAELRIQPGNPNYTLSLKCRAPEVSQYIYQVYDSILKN
# Sequence of ATP-binding cassette sub-family B member 6 (Homo sapiens) (Q9NP58 whole entry, looked up): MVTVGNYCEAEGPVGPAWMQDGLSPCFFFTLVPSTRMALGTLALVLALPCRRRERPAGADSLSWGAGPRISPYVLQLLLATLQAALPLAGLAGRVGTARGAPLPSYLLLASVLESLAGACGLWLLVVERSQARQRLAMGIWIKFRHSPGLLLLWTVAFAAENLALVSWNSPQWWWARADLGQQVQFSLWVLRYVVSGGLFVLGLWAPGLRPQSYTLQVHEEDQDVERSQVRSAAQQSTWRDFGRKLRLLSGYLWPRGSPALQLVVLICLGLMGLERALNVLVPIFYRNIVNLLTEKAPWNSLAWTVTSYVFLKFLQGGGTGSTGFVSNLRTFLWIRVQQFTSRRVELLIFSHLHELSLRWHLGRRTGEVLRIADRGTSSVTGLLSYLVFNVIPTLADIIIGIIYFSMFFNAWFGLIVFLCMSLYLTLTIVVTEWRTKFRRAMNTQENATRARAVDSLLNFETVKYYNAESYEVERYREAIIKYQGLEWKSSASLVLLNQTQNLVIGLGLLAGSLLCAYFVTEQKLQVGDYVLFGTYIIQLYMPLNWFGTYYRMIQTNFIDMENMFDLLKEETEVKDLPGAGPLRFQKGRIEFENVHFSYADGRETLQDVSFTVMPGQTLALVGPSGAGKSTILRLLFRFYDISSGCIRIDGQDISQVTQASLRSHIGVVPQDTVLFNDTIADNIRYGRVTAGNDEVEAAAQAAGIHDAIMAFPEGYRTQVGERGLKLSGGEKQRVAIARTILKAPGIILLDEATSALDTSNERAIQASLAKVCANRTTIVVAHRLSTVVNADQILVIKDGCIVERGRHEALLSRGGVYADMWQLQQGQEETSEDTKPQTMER
# Sequence of Beta-adrenergic receptor kinase 1 (Homo sapiens) (P25098 whole entry, looked up): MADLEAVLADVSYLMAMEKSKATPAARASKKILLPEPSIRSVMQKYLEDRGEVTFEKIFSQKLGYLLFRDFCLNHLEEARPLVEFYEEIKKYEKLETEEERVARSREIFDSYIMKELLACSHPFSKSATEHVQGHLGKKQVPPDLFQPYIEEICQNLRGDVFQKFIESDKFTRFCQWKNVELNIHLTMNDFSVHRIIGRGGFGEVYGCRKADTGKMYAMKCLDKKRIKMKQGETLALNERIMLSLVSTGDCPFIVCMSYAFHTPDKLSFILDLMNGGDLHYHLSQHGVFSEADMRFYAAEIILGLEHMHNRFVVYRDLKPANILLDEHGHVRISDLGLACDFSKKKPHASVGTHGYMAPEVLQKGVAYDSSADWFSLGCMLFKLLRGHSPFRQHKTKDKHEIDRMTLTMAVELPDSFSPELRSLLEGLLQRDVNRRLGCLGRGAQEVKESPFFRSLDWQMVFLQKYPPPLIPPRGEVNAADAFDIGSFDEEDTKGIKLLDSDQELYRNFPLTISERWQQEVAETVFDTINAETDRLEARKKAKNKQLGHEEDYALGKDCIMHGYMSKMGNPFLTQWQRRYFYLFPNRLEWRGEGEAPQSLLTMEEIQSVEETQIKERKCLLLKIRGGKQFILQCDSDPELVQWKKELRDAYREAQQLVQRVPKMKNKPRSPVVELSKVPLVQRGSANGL
# Sequence of Integrin beta-1 (Homo sapiens) + Integrin alpha-4 (Homo sapiens) (P05556 whole entry, looked up): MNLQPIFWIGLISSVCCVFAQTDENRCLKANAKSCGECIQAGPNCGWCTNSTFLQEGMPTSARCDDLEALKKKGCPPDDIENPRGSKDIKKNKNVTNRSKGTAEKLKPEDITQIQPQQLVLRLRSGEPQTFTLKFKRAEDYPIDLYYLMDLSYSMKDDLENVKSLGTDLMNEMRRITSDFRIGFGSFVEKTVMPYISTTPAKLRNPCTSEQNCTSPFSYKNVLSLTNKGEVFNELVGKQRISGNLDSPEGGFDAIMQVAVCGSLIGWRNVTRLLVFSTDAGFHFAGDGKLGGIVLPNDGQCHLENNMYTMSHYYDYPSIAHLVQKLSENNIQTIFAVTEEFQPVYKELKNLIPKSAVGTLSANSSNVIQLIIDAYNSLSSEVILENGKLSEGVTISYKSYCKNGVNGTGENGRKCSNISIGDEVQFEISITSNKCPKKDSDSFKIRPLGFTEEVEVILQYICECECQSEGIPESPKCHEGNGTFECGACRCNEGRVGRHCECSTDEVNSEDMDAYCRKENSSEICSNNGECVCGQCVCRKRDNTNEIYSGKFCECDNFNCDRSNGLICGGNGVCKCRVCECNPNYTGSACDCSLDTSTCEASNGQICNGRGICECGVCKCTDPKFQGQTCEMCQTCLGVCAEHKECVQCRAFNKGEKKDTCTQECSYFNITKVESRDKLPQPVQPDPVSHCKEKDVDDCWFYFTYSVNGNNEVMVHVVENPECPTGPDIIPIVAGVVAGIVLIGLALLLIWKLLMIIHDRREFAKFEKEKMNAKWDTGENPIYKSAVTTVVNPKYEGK
# Sequence of Integrin beta-1 (Homo sapiens) + Integrin alpha-4 (Homo sapiens) (P13612 whole entry, looked up): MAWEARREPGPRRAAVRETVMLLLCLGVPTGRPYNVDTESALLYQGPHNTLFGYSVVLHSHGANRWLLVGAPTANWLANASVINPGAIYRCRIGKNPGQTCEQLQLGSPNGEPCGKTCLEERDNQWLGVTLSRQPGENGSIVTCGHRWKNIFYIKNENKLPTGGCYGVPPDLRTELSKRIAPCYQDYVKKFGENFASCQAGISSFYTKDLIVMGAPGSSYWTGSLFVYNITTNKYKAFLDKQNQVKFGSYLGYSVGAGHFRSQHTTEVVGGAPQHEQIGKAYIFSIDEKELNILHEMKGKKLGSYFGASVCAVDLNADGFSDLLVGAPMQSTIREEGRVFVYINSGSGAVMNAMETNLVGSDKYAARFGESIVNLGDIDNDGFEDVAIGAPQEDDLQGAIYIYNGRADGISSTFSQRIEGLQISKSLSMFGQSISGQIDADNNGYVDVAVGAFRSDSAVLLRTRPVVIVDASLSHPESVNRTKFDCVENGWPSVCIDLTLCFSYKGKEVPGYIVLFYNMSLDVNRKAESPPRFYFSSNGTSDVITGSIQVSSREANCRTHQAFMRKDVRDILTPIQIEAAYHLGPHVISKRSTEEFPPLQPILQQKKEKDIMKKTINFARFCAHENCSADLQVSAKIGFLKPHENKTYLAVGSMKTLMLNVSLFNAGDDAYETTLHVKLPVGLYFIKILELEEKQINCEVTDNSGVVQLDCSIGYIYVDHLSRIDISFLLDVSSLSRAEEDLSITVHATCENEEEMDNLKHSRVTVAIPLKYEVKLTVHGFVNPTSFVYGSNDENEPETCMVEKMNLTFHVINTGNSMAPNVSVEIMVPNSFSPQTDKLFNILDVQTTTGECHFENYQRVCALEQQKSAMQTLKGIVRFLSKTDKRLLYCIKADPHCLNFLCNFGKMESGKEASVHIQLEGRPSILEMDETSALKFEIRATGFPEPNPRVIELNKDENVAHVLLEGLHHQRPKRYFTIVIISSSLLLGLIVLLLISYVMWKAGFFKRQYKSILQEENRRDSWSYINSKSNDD
SMILES,double positive events [1] [%],vesicle binding response [1],inhibition [2],superoxide response (% of plate) [3],aptamer binding inhibition [4],response [5],inhibition [6],response [7],binding (% of control) [8],efflux inhibition (fraction of control) [9],inhibition [10],differentiation response [11]
CC1(C)C2CCC1(C(=O)O)c1nc3ccccc3nc12 (stereo unspecified),61.8,372% (inactive),-1.12% (inactive),72.9% (inactive),2% (inactive),-10.7% (inactive),6.26% (inactive),0.59% (inactive),100% (inactive),0.04 (inactive),20% (inactive),-6.96% (inactive)
CC(C)OC(=O)CC1C(=O)NCCN1C(=S)NC(=O)c1ccccc1Cl (stereo unspecified),57.9,115% (inactive),-5.11% (inactive),94.8% (inactive),1% (inactive),11.7% (inactive),7.65% (inactive),-6.29% (inactive),111% (inactive),0 (inactive),-197% (inactive),-10.4% (inactive)
CC(C)Cc1nc(NCCN2CCOCC2)c(C#N)c2c1COC(C)(C)C2,61.1,159% (inactive),7.4% (inactive),93.4% (inactive),-1% (inactive),-20.4% (inactive),-18.1% (inactive),3.4% (inactive),104% (inactive),0.08 (inactive),-5% (inactive),-15.8% (inactive)
O=C(NCc1ccccc1Cl)NC(=O)c1ccccc1,62,221% (inactive),6.46% (inactive),115% (inactive),4% (inactive),0.79% (inactive),8.1% (inactive),-5.42% (inactive),98.7% (inactive),0.19 (inactive),7% (inactive),1.64% (inactive)
COc1ccc(S(=O)(=O)NC(Cc2cnc[nH]2)C(=O)O)cc1 (stereo unspecified),49.4,8.1% (active),9.13% (inactive),100% (inactive),1% (inactive),-7.36% (inactive),-1% (inactive),1.95% (inactive),99.1% (inactive),-0.35 (inactive),-19% (inactive),-20% (inactive)
CC(=O)C1=C(NC(=O)c2ccc(C(F)(F)F)cc2)C[C@@H]2[C@H]1C2(C)C,60,129% (inactive),-3.77% (inactive),99% (inactive),3% (inactive),0.35% (inactive),6.52% (inactive),-6.14% (inactive),101% (inactive),0.28 (inactive),-1% (inactive),-17.7% (inactive)
C=CCn1c(SCC(=O)NC2CCCCC2)nc2ccccc2c1=O,57.6,172% (inactive),4.27% (inactive),114% (inactive),3% (inactive),-5.54% (inactive),1.93% (inactive),11.4% (inactive),99.2% (inactive),0 (inactive),-4% (inactive),-17.7% (inactive)
Oc1ccc(Oc2ncc(Cl)cc2Cl)cc1,61.9,223% (inactive),-3.67% (inactive),73.7% (inactive),2% (inactive),-11% (inactive),-4.55% (inactive),8.39% (inactive),107% (inactive),0.12 (inactive),6% (inactive),-12.9% (inactive)
N/C(=N/OS(=O)(=O)c1ccc([N+](=O)[O-])cc1)c1ccncc1,61.1,135% (inactive),1.59% (inactive),108% (inactive),1% (inactive),-5.72% (inactive),-1.57% (inactive),6.86% (inactive),107% (inactive),-0.08 (inactive),18% (inactive),-8.96% (inactive)
CN1CCN(CCCN2c3ccccc3Sc3ccc(C(F)(F)F)cc32)CC1,64.7,215% (inactive),57.6% (active),80.3% (inactive),-2% (inactive),23.7% (inactive),1.45% (inactive),24.5% (active),109% (inactive),0 (inactive),8% (inactive),7.82% (inactive)
CCN(CC)C(=S)SSC(=S)N(CC)CC,59.7,164% (inactive),27.8% (inactive),109% (inactive),4% (inactive),14.2% (inactive),3.89% (inactive),-29.5% (inactive),100% (inactive),-0.13 (inactive),4% (inactive),-0.06% (inactive)
NC(N)=NC(=O)c1nc(Cl)c(N)nc1N,62.4,206% (inactive),7.4% (inactive),87% (inactive),0% (inactive),-22.4% (inactive),-4.43% (inactive),-1.82% (inactive),104% (inactive),-0.04 (inactive),-2% (inactive),-3.02% (inactive)
O=C(c1ccccc1F)c1cc2c(cc1[N+](=O)[O-])OCCO2,63,163% (inactive),15% (inactive),107% (inactive),3% (inactive),24.6% (inactive),-6.21% (inactive),1.51% (inactive),105% (inactive),-0.19 (inactive),7% (inactive),-1.65% (inactive)
